FLuc inh: Photinus pyralis luciferase inhibition. purified P. pyralis luciferase, luminescence, biochemical. P08659. AID 1347043. 76,000 tested, 2.5% active. Potency, µM (titrated, usually from 115 µM), hits mostly inhibitors; also: nearly all actives have a fitted effect of over 65% in size
Target sequence (P08659 whole entry, looked up): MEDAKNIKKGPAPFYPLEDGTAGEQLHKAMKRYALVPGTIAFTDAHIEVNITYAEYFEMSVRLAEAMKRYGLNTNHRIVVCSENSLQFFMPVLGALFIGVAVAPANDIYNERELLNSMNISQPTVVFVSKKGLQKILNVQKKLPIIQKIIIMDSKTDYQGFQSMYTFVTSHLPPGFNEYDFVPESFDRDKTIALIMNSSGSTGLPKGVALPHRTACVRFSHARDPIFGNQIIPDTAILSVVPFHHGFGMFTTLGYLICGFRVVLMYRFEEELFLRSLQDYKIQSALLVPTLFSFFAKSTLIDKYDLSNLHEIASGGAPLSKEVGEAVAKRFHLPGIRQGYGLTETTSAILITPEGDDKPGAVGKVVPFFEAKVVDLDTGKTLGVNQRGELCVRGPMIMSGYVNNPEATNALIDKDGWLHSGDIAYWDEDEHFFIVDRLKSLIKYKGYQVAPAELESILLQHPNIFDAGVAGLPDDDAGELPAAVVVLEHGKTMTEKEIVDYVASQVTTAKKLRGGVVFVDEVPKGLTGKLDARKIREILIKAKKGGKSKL
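FLuc 10nM, D-luciferin 10uM, ATP 10uM, Mg acetate 10mM, Tris acetate pH 7.5, Tween/BSA; cpd qHTS; enzyme added last; CCD luminescence.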
NIH3T3 tox: NIH 3T3 cell cytotoxicity; NIH 3T3 viability, CellTiter-Glo ATP luminescence, 48-72 h; Potency, µM (highest dose often 96.7 µM), for inactives: top-dose activity change, negative = cytotoxicity, usual class: inhibitors; 94,000 tested, 4.3% active; also: nearly all actives have a fitted effect of over 55% in size
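Cytotoxicity is measured as loss of cellular ATP: NIH 3T3 cells (400/well) are exposed to compound for 48 or 72 hr at 37 °C, then CellTiter-Glo luminescence is imaged after 10 min at room temperature.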
NPR1 antag: antagonists of human natriuretic peptide receptor Npr1; Potency, µM (highest dose often 46.3 µM), for the others: top-dose activity change, negative = inhibition, most hits filed as inhibitors; P16066; HEK293 hNpr1 GloSensor cGMP, ANP-stimulated luminescence; 76,000 tested, 1.6% active; calls by dose curve; also: nearly all actives have a fitted effect of over 60% in size
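Compound pre-incubated 30 min at room temperature on GloSensor-loaded HEK293 cells stably carrying hNpr1 and the pGS-40F cGMP biosensor. Stimulation uses hNppA at 0.1 nM final; luminescence is taken at baseline and 20 min post-agonist.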
HEK293 tox: kills HEK 293 cells | HEK 293 viability, ATP luminescence (CellTiter-Glo), 48-72 h | Potency, µM (top dose mostly 115 µM), without a hit: at the top dose activity change, negative = cytotoxicity, usual class: inhibitors | 94,000 tested, 6.6% active; also: nearly all actives have a fitted effect of over 60% in size
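Read-out: CellTiter-Glo ATP luminescence. Cells: HEK 293, 250 cells/well. Exposure: 48 or 72 hr, 37 degree Celsius.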
GPT2 inhibitor: inhibitors of human GPT2 alanine aminotransferase; AID 1671188; Potency, µM (top dose mostly 57.7 µM), for inactives: at the top dose activity change, negative = inhibition, actives largely listed as inhibitors; Recombinant GPT2, coupled pyruvate oxidase/HRP Amplex Red fluorescence; 100,000 tested, 0.25% active; also: nearly all actives have a fitted effect of over 60% in size
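Fluorescence of coupled pyruvate oxidase/HRP/Amplex Red system (50uM Amplex, 30 min, dark) reports pyruvate formed by GPT2. Enzyme reaction: 10ng/uL GPT2, 2mM L-alanine, 250uM a-KG, 30 min room temperature, pH 7.5; 50uM AOA control.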
Numbers without * were called inactive; i = inactive; ? = inconclusive; . = no result given; [ ] = remark or other dose. A selection: hits, their analogues and other compounds. The true share with any hit is near 10%. Unless noted, calls follow the shape of the dose curve; as a rule, active = well fitted curve in the direction sought with a large enough effect; inconclusive = small, poorly fitted or top-dose-only effect, or another doubt; inactive = no such curve, though single readings can be large; an effect the other way counts as inactive or inconclusive. % is scaled to controls: 0 for no effect and ±100 for the full control effect; potency is read from the fitted curve at half-maximal effect.

SMILES | FLuc inh | NIH3T3 tox | NPR1 antag | HEK293 tox | GPT2 inhibitor
Clc1ccccc1C1Cn2cnc(-c3nc(-c4ccccn4)no3)c2CO1 (centres undefined) | 25µM* | ? | -14% | ? | -1%
O=C(Nc1cccs1)N1CCNc2cnc(Nc3cccc(C(F)(F)F)c3)nc2C1 | i | 79µM* | -5%[70.6 µM] | 79µM* | i
CSc1cccc(NC(=O)c2ccc3c(c2)N(C)C2CCCCCN2C3=O)c1 (centres undefined) | ? | 32µM* | -4% | 18µM* | i
COc1ccccc1Nc1ccnc(N2CCCC(C(=O)NCc3ccc(Cl)cc3)C2)n1 (centres undefined) | . | ? | . | 11µM* | i
CC1(c2ccccc2)N(Cc2ccccc2)C(=O)OC12CCN(Cc1c[nH]c3ccccc13)CC2 (centres undefined) | i | 22µM* | ? | 28µM* | 4%
COc1ccccc1-c1cccc(CN2CCC(N[S+](=O)([O-])CCC(F)(F)F)CC2)c1 | . | ? | . | ? | -5%
CCC1(N2CCN(S(=O)(=O)c3ccc4c(c3)CCCC4)CC2)CCN(C(=O)C(C)C)C1 (centres undefined) | i | ? | -23% | ? | ?
O=C(N[C@@H]1CN(Cc2ccc(F)cc2)C[C@H]1CO)c1cccnc1 | i | -11% | -2% | -7% | -16%
O=C(C[C@@H]1CCNC[C@@H]1Cc1cc(-c2ccc(F)cc2)on1)NCc1cccnc1 | i | 2%[138 µM] | -2%[70.6 µM] | -2%[172 µM] | -15%[88.5 µM]
O=C(c1ccc(Cl)nc1)N1CCC(C(=O)N2CCC(c3nc4ncccc4[nH]3)C2)CC1 (centres undefined) | . | 1% | . | -1% | -3%
COc1ccc(NC(=O)c2ccc3nc(-c4ccccn4)oc3c2)cc1 | . | -39% | . | 25µM* | -3%
CC(=O)N1CCC(=O)N(CC2CC2)Cc2cc3c(cc21)OCO3 | . | -27% | . | ? | .
OC[C@@H]1CN(CC2CC2)C[C@H]1c1nc(-c2cccnc2)no1 | ? | -12% | 1% | -28% | i
O=C1NC(=NC2CCCCC2)C2(CCN(Cc3ccc(F)cc3)C2)N1c1cc(F)cc(F)c1 (centres undefined) | . | 32µM* | . | ? | -7%
Fc1ccccc1-c1noc(-c2nc(-c3ccccc3F)no2)n1 | i | i | 3% | -6% | ?
CCOC(=O)c1ccc(NC(=O)Cn2c(N3CCCCC3)nc(C)c(C)c2=O)cc1 | i | ? | 4% | ? | 4%
COCCCNC(=O)c1cccc2c1CCN2C(=O)Nc1cccc(C)c1 | 0.32µM* | ? | 2µM* | ? | i
CCOC(=O)C1CCCN(C(=O)c2nc3sccn3c2-c2ccc(C(F)(F)F)cc2)C1 (centres undefined) | . | ? | . | ? | i
COc1ccc(-c2cc(C[C@H]3CNCC[C@H]3CC(=O)NCc3cccs3)no2)cc1 | i | 89µM* | -15%[70.6 µM] | 56µM* | ?
CCCc1noc(-c2cccn3c(CNC(=O)c4cc(C)ccc4C)nnc23)n1 | i | 3% | -2% | ? | i
OC[C@@H]1CNC[C@H]1C1CCN(Cc2cccc(C(F)(F)F)c2)CC1 | i | ? | 7% | 79µM* | i
COc1ccccc1-c1cccc(CN2CCC(N[S+](=O)([O-])c3cccs3)CC2)c1 | . | ? | . | ? | 3%
CC1=C[C@@H](CN2CCCCC2)[C@H](C(C)C)C[C@H]1Cc1nnc(-c2cncn2C)o1 | i | ? | 2%[70.6 µM] | 100µM* | i
CCOC(=O)C1CCCCN1C(=O)c1oc2c(Cl)cc(C)cc2c1C (centres undefined) | i | -8% | 3% | -14% | -10%
C[S+](=O)([O-])CCn1ncc2cc(OCc3cccc(-c4ccoc4)c3)ccc21 | ? | ? | ? | 71µM* | -14%[88.5 µM]
SMILES | FLuc inh | NIH3T3 tox | NPR1 antag | HEK293 tox | GPT2 inhibitor
O=C(CCC1CCCC1)N1CCC2(CC1)CC(N(Cc1ccc(F)cc1)C1CC1)CCO2 (centres undefined) | i | ? | 3% | ? | i
Cc1cnc(C(=O)N2CCCCCCNC(=O)[C@@H]3C[C@@H](c4nc(-c5cccnc5)no4)C[C@@H]32)cn1 | i | -7% | 1% | 0% | 3%
CN(C)C(=O)c1nc(-c2ccc(Cl)cc2)c2ccccn12 | ? | ? | 7%[70.6 µM] | 100µM* | i
O=C(C1CCCN1C(=O)Nc1ccc(Cl)cc1)N1CCC(N2Cc3cccn3C2=O)CC1 (centres undefined) | . | 28µM* | . | ? | 0%
Cn1ncc2c(C(=O)NCCc3ccccn3)cc(-c3cccc(C(F)(F)F)c3)nc21 | . | ? | . | 32µM* | .
O=C(O)c1cccc(-c2n[nH]c3c2CC(=O)N(c2ccccc2)C3)c1 | 63µM* | ? | -3%[70.6 µM] | ? | i
CSc1ccc(-c2cccc(C(=O)NCC(=O)NCc3ccc(F)cc3)c2)cc1 | . | ? | . | 16µM* | i
COCCC1(NC(=O)NC2CCCCC2)CCN(S(C)(=O)=O)CC1 | . | 4% | . | i | i
CC(Oc1ccccc1)C(=O)N1CC(Oc2ccccc2-c2nc(-c3ccccc3)no2)C1 (centres undefined) | . | 35µM* | . | 45µM* | 0%
Oc1cc(-c2csc3ccccc23)cc2c1OCCNC2 | i | ? | -16% | 20µM* | i
COc1cc(CN2CCN(c3ncnc(C)c3C)CC2CCO)cc(OC)c1 (centres undefined) | i | -38% | 1% | ? | 0%[11.5 µM]
CNC(=O)c1nc2sccn2c1-c1ccc(C(F)(F)F)cc1 | . | ? | . | ? | i
O=C(c1cc(-c2cc(Cl)cc(Cl)c2)c2cccn2n1)N1CCN(c2ncccn2)CC1 | . | ? | . | -24% | -12%
O=C(Nc1cccc(Cl)c1)c1ccc2nnc(-c3ccc(Cl)cc3)n2c1 | . | 45µM* | . | 40µM* | i
CC(=O)N1CCN(C(=O)C[C@@H]2C[C@@H](C(C)C)[C@H](CNC(=O)c3cncnc3)C=C2C)CC1 | i | 1% | 4% | 2% | i
O=C(C1CC1)N1CCC(C(=O)N2CCC(N3CCOC3=O)CC2)CC1 | . | i | . | -5% | i
Cc1cccc(-c2noc([C@@H]3Cc4nc[nH]c4CN3C(=O)COCC(=O)O)n2)c1 | 56µM* | -28%[174 µM] | -1%[70.6 µM] | -8%[172 µM] | -11%[88.5 µM]
COc1ccccc1-c1cccc(C(=O)N2CCC[C@H]2C(=O)NCc2cccnc2)c1 | . | 1% | . | -2% | -15%

Source: PubChem (National Center for Advancing Translational Sciences (NCATS))
